# Source: the supplement of paper PMC8728848
# The entries come from a sample that favours the strongest signals as a whole.
# B1: SSA (Sclerotinia sclerotiorum), A7XUK7 (protein)
# chain: MGFKGVGTYEIVPYQAPSLNLNAWEGKLEPGAVVRTYTRGDKPSDNAKWQVALVAGSGDSAEYLIINVHSGYFLTATKENHIVSTPQISPTDPSARWTIKPATTHQYEVFTINNKVSELGQLTVKDYSTHSGADVLSASAKTADNQKWYFDAK
# Experiments:
# Assay in all cases: glycan array binding signal (z-score within array); higher = stronger binding
# Conditions in all cases: glycan notation: IUPAC condensed, linker removed
# [1] = molecular target: Fuc(a1-2)Gal(b1-4)GlcNAc
# In short: (§1)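 The Consortium for Functional Glycomics database supplied 3228 glycan arrays, of which those lacking an available protein sequence were dropped. The binding signal, a within-array Z-score, was averaged across arrays of the same protein sequence and across linkers. Negative scores can be read as non-binding.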
# [2] = molecular target: Fuc(a1-2)Gal(b1-4)[Fuc(a1-3)]GlcNAc(b1-2)Man(a1-3)[Fuc(a1-2)Gal(b1-4)[Fuc(a1-3)]GlcNAc(b1-2)Man(a1-6)]Man(b1-4)GlcNAc(b1-4)GlcNAc
# In short: as §1
# [3] = molecular target: Fuc(a1-2)Gal(b1-4)[Fuc(a1-3)]GlcNAc(b1-3)Gal(b1-4)[Fuc(a1-3)]GlcNAc
# In short: as §1
# [4] = molecular target: Fuc(a1-2)[Gal(a1-3)]Gal(b1-3)GlcNAc(b1-2)Man(a1-3)[Fuc(a1-2)[Gal(a1-3)]Gal(b1-3)GlcNAc(b1-2)Man(a1-6)]Man(b1-4)GlcNAc(b1-4)GlcNAc
# In short: as §1
# [5] = molecular target: Fuc(a1-2)[Gal(a1-4)]Gal(b1-4)GlcNAc
# In short: as §1
# [6] = molecular target: Fuc(a1-2)[GalNAc(a1-3)]Gal(b1-4)Glc
# In short: as §1
# [7] = molecular target: Fuc(a1-2)[GalNAc(a1-4)]Gal(b1-4)GlcNAc
# In short: as §1
# [8] = molecular target: Gal(a1-3)Gal(b1-3)GlcNAc
# In short: as §1
# [9] = molecular target: Gal(a1-3)GalNAc
# In short: as §1
# [10] = molecular target: Gal(b1-4)GlcNAc(b1-3)Gal(b1-4)GlcNAc(b1-3)Gal(b1-4)GlcNAc
# In short: as §1
# [11] = molecular target: Gal6S(b1-4)GlcNAc6S
# In short: as §1
# [12] = molecular target: GalNAc(a1-3)Gal
# In short: as §1
# [13] = molecular target: GalNAc(b1-3)Gal
# In short: as §1
# [14] = molecular target: GalNAc(b1-3)Gal(a1-4)Gal(b1-4)GlcNAc
# In short: as §1
# [15] = molecular target: GalNAc(b1-3)Gal(a1-4)Gal(b1-4)GlcNAc(b1-3)Gal(b1-4)Glc
# In short: as §1
# [16] = molecular target: GalNAc(b1-4)GlcNAc
# In short: as §1
# [17] = molecular target: Glc(a1-6)Glc(a1-6)Glc
# In short: as §1
# [18] = molecular target: GlcNAc(a1-4)Gal(b1-4)GlcNAc(b1-3)Gal(b1-4)[Fuc(a1-3)]GlcNAc(b1-3)Gal(b1-4)[Fuc(a1-3)]GlcNAc
# In short: as §1
# [19] = molecular target: GlcNAc(b1-3)Gal(b1-4)GlcNAc(b1-3)Gal(b1-4)GlcNAc
# In short: as §1
# [20] = molecular target: GlcNAc(b1-3)[GlcNAc(b1-6)]GlcNAc(b1-4)GlcNAc
# In short: as §1
# [21] = molecular target: GlcNAc(b1-6)Gal(b1-4)GlcNAc
# In short: as §1
# [22] = molecular target: Man(a1-2)Man(a1-3)Man
# In short: as §1
# [23] = molecular target: Neu5Ac(a2-3)Gal(b1-3)GalNAc(b1-3)Gal(a1-4)Gal(b1-4)Glc
# In short: as §1
# [24] = molecular target: Neu5Ac(a2-3)Gal(b1-4)Glc
# In short: as §1
# [25] = molecular target: Neu5Ac(a2-3)Gal(b1-4)GlcNAc(b1-2)Man(a1-3)[GlcNAc(b1-2)Man(b1-4)GlcNAc(b1-2)Man(a1-6)]Man(b1-4)GlcNAc(b1-4)GlcNAc
# In short: as §1
# [26] = molecular target: Neu5Ac(a2-3)Gal(b1-4)GlcNAc(b1-3)Gal(b1-4)[Fuc(a1-3)]GlcNAc
# In short: as §1
# [27] = molecular target: Neu5Ac(a2-6)Gal(b1-4)GlcNAc(b1-2)Man(a1-3)[GlcNAc(b1-2)Man(a1-6)]Man(b1-4)GlcNAc(b1-4)GlcNAc
# In short: as §1
# [28] = molecular target: Neu5Ac(a2-8)Neu5Ac
# In short: as §1
# [29] = molecular target: Neu5Ac(b2-6)Gal(b1-4)GlcNAc
# In short: as §1
# [30] = molecular target: Neu5Gc(a2-3)Gal(b1-4)GlcNAc
# In short: as §1
binder,measurement,setting,value
B1,glycan array binding signal (z-score),[1],-0.112
same,glycan array binding signal (z-score),[2],-0.173
same,glycan array binding signal (z-score),[3],-0.407
same,glycan array binding signal (z-score),[4],-0.312
same,glycan array binding signal (z-score),[5],-0.198
same,glycan array binding signal (z-score),[6],-0.1
same,glycan array binding signal (z-score),[7],3.68
same,glycan array binding signal (z-score),[8],-0.253
same,glycan array binding signal (z-score),[9],0.053
same,glycan array binding signal (z-score),[10],-0.142
same,glycan array binding signal (z-score),[11],0.403
same,glycan array binding signal (z-score),[12],6.1
same,glycan array binding signal (z-score),[13],3
same,glycan array binding signal (z-score),[14],4.61
same,glycan array binding signal (z-score),[15],6.97
same,glycan array binding signal (z-score),[16],5.32
same,glycan array binding signal (z-score),[17],-0.343
same,glycan array binding signal (z-score),[18],0.158
same,glycan array binding signal (z-score),[19],-0.207
same,glycan array binding signal (z-score),[20],-0.467
same,glycan array binding signal (z-score),[21],-0.344
same,glycan array binding signal (z-score),[22],-0.3
same,glycan array binding signal (z-score),[23],-0.295
same,glycan array binding signal (z-score),[24],-0.186
same,glycan array binding signal (z-score),[25],-0.291
same,glycan array binding signal (z-score),[26],-0.158
same,glycan array binding signal (z-score),[27],-0.226
same,glycan array binding signal (z-score),[28],-0.215
same,glycan array binding signal (z-score),[29],-0.415
same,glycan array binding signal (z-score),[30],-0.366
